Results taken from PMC9911399, “Two distinct binding modes provide the RNA-binding protein RbFox with extraordinary sequence specificity”.
Residue numbers refer to the chain shown, from its start. Whole data set: some 16,000 sequences, median “ka relative to ugcaugu” near 0.096, cut for the highest 2% near 0.35. What follows is part of a selection rich in the highest values, with near analogues and random picks from the rest.

T1: RBFOX1 RRM RbFoxmut (Fox-RRM*) (Homo sapiens, UniProt Q9NWB1 109-208, R118D;E147R;N151S;E152T)
T1 sequence: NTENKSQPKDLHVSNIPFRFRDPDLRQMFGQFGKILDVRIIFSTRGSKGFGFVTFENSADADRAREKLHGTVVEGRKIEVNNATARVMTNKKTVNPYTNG

B1: UGAACAA (DNA:RNA)
RNA: GGGAGACCGGAAUUCAGAUUGUCCUGAACAAUUAAAUCCCGUCGUAGCCACCA
DNA 1: CAATCTGAATTCCGGTCTCCC
DNA 2: TGGTGGCTACGACGGGATT
B2: AUUUACA (DNA:RNA)
RNA: B1 RNA with U25A, G26U, A27U, A28U, C29A, A30C
DNA 1: CAATCTGAATTCCGGTCTCCC
DNA 2: TGGTGGCTACGACGGGATT
B3: UGAUGCG (DNA:RNA)
RNA: B1 RNA with A28U, C29G, A30C, A31G
DNA 1: CAATCTGAATTCCGGTCTCCC
DNA 2: TGGTGGCTACGACGGGATT
B4: UUGUGGU (DNA:RNA)
RNA: B1 RNA with G26U, A27G, A28U, C29G, A30G, A31U
DNA 1: CAATCTGAATTCCGGTCTCCC
DNA 2: TGGTGGCTACGACGGGATT
B5: ACACGAA (DNA:RNA)
RNA: B1 RNA with U25A, G26C, A28C, C29G
DNA 1: CAATCTGAATTCCGGTCTCCC
DNA 2: TGGTGGCTACGACGGGATT
B6: GCGUAAC (DNA:RNA)
RNA: B1 RNA with U25G, G26C, A27G, A28U, C29A, A31C
DNA 1: CAATCTGAATTCCGGTCTCCC
DNA 2: TGGTGGCTACGACGGGATT
B7: GGACGCA (DNA:RNA)
RNA: B1 RNA with U25G, A28C, C29G, A30C
DNA 1: CAATCTGAATTCCGGTCTCCC
DNA 2: TGGTGGCTACGACGGGATT
B8: UUAGUGG (DNA:RNA)
RNA: B1 RNA with G26U, A28G, C29U, A30G, A31G
DNA 1: CAATCTGAATTCCGGTCTCCC
DNA 2: TGGTGGCTACGACGGGATT
B9: GACAUGC (DNA:RNA)
RNA: B1 RNA with U25G, G26A, A27C, C29U, A30G, A31C
DNA 1: CAATCTGAATTCCGGTCTCCC
DNA 2: TGGTGGCTACGACGGGATT
B10: ACAUGCU (DNA:RNA)
RNA: B1 RNA with U25A, G26C, A28U, C29G, A30C, A31U
DNA 1: CAATCTGAATTCCGGTCTCCC
DNA 2: TGGTGGCTACGACGGGATT
B11: GUCCGCU (DNA:RNA)
RNA: GGGAGACCGGAAUUCAGAUUGUCCGUCCGCUUUAAAUCCCGUCGUAGCCACCA
DNA 1: CAATCTGAATTCCGGTCTCCC
DNA 2: TGGTGGCTACGACGGGATT
B12: GCAUUGC (DNA:RNA)
RNA: B11 RNA with U26C, C27A, C28U, G29U, C30G, U31C
DNA 1: CAATCTGAATTCCGGTCTCCC
DNA 2: TGGTGGCTACGACGGGATT
B13: GCCAUGC (DNA:RNA)
RNA: B11 RNA with U26C, C28A, G29U, C30G, U31C
DNA 1: CAATCTGAATTCCGGTCTCCC
DNA 2: TGGTGGCTACGACGGGATT
B14: CGCAUGC (DNA:RNA)
RNA: B1 RNA with U25C, A27C, C29U, A30G, A31C
DNA 1: CAATCTGAATTCCGGTCTCCC
DNA 2: TGGTGGCTACGACGGGATT
B15: GGCAUGC (DNA:RNA)
RNA: B11 RNA with U26G, C28A, G29U, C30G, U31C
DNA 1: CAATCTGAATTCCGGTCTCCC
DNA 2: TGGTGGCTACGACGGGATT
B16: GUCAUGC (DNA:RNA)
RNA: B11 RNA with C28A, G29U, C30G, U31C
DNA 1: CAATCTGAATTCCGGTCTCCC
DNA 2: TGGTGGCTACGACGGGATT
B17: GCAUGCU (DNA:RNA)
RNA: B11 RNA with U26C, C27A, C28U
DNA 1: CAATCTGAATTCCGGTCTCCC
DNA 2: TGGTGGCTACGACGGGATT
B18: UCUUCUA (DNA:RNA)
RNA: B1 RNA with G26C, A27U, A28U, A30U
DNA 1: CAATCTGAATTCCGGTCTCCC
DNA 2: TGGTGGCTACGACGGGATT
B19: CCUCCAG (DNA:RNA)
RNA: B1 RNA with U25C, G26C, A27U, A28C, A31G
DNA 1: CAATCTGAATTCCGGTCTCCC
DNA 2: TGGTGGCTACGACGGGATT
B20: GAACAGU (DNA:RNA)
RNA: B11 RNA with U26A, C27A, G29A, C30G
DNA 1: CAATCTGAATTCCGGTCTCCC
DNA 2: TGGTGGCTACGACGGGATT

The binders below were run against T1, RBFOX1 RRM RbFoxmut (Fox-RRM*) (assay: EMSA; HiTS-Eq, 1 nM pool, 10 min; buffer printed only for the single-RNA assays: 10 mM Tris pH 7.5, 150 mM NaCl, 3.4 mM EDTA, 0.001% NP-40, 30 C). Conditions: tags: His6 N-terminal (pET28a); label: 5' 32P.
Method in brief: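 Relative association constants, normalised to the cognate motif, were derived by comparing read counts of each RNA species with those of the control reaction. The RNA sequenced was the free fraction, separated by 8% native PAGE after a 10 min equilibration in 50 µL of 1 nM 5′-radiolabelled RNA (7 randomized nucleotides) with increasing concentrations of purified wild-type or mutant RbFox RRM.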

First: B1
Second: B2
The binding signal of the first is lower: 0.047 KA relative to UGCAUGU for the first, 0.119 KA relative to UGCAUGU for the second.

First: B3
Second: B4
The binding signal of the first is lower: 0.141 KA relative to UGCAUGU for the first, 0.164 KA relative to UGCAUGU for the second.

Compared with B5, B6 is lower in binding signal: 0.0925 KA relative to UGCAUGU for the first, 0.0833 KA relative to UGCAUGU for the second.

First: B7
Second: B8
The binding signal of the first is higher: 0.12 KA relative to UGCAUGU for the first, 0.0929 KA relative to UGCAUGU for the second.

First: B9
Second: B10
The binding signal of the first is lower: 0.0819 KA relative to UGCAUGU for the first, 0.102 KA relative to UGCAUGU for the second.

First: B11
Second: B12
The binding signal of the first is lower: 0.11 KA relative to UGCAUGU for the first, 0.134 KA relative to UGCAUGU for the second.

First: B13
Second: B14
The binding signal of the first is lower: 0.109 KA relative to UGCAUGU for the first, 0.951 KA relative to UGCAUGU for the second.

Compared with B15, B16 is lower in binding signal: 0.739 KA relative to UGCAUGU for the first, 0.19 KA relative to UGCAUGU for the second.

Compared with B17, B18 is lower in binding signal: 0.736 KA relative to UGCAUGU for the first, 0.0886 KA relative to UGCAUGU for the second.

First: B19
Second: B20
The binding signal of the first is higher: 0.101 KA relative to UGCAUGU for the first, 0.0727 KA relative to UGCAUGU for the second.
